# Autofluor counter – flagged as autofluorescent in microsphere protease counterscreen. fluorescence intensity (concentration not given with the values). actives 3.1% (n = 360,000). compound autofluorescence counterscreen, microsphere flow cytometry; active compounds read high. AID 624483; in the data active = fluorescence intensity above about 16000; inconclusive = no clear call, values can overlap the other calls
# BoNT-F LC inh – BoNT/F light chain protease inhibitors, primary screen, biochemical, flow cytometry, MLPCN library; Multiplex microsphere protease cleavage assay; inhibition, % at 10 µM; actives 0.22% (n = 360,000); AID 588497, 2011; in the data active = inhibition above about 35%, passing the limit was not always enough; inconclusive = no clear call, values can overlap the other calls; note: plate controls were buffer without enzyme for full effect and enzyme alone for no effect
# BoNT A protease – BoNT/A light chain protease inhibitors, primary screen, biochemical, flow cytometry, MLPCN library; Botulinum neurotoxin type A light chain protease (Clostridium botulinum A str. ATCC 3502); multiplex microsphere protease substrate cleavage; inhibition, % at 10 µM; AID 588499, 2011; actives 0.17% (n = 360,000); in the data active = inhibition above about 30%; inconclusive = no clear call, values can overlap the other calls; note: plate controls were buffer without enzyme for full effect and enzyme alone for no effect
# MazEF act – activators of E. coli MazEF toxin-antitoxin RNase, primary screen, biochemical, fluorescence, uHTS. Endoribonuclease toxin MazF (Escherichia coli (strain K12)), P0AE70. activation, % at 20 µM. actives 0.32% (n = 350,000). FAM/BHQ RNA-DNA oligo cleavage fluorescence, 5 h. AID 504720, 2011; in the data active = activation above about 50%
# Anthrax LF prot – Bacillus anthracis LF protease inhibitors, primary screen, biochemical, multiplex microsphere, MLPCN library; multiplex microsphere protease cleavage assay; inhibition, % at 10 µM; actives 0.12% (n = 360,000); AID 588501, 2011; in the data active = inhibition above about 30%; inconclusive = no clear call, values can overlap the other calls; note: plate controls were buffer without enzyme for full effect and enzyme alone for no effect
# Target sequence (P15917 whole entry, looked up): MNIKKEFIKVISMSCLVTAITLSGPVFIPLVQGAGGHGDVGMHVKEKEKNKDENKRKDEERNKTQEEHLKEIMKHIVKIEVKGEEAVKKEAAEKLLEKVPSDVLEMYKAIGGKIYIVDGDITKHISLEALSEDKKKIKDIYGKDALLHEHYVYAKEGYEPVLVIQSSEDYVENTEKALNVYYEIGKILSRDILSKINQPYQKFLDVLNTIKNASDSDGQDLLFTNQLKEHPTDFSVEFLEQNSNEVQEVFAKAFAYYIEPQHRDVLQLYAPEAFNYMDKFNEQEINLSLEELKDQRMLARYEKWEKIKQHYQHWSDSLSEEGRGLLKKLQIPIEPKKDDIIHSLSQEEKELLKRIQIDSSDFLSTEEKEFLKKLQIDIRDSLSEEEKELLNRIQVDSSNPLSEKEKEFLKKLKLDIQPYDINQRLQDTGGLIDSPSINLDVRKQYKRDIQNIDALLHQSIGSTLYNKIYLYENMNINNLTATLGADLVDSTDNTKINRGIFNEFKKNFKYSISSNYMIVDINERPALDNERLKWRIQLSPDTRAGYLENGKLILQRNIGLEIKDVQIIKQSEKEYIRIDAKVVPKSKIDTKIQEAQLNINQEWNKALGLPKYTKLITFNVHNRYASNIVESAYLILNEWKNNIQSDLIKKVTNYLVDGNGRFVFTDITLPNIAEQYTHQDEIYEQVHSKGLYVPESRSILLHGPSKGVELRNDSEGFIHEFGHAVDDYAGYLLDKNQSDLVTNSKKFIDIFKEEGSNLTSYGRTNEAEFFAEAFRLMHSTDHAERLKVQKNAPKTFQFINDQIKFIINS
# VHR inh abs – VHR1 phosphatase inhibitors, primary screen, biochemical, absorbance, uHTS | Dual specificity protein phosphatase 3 (Homo sapiens), P51452 | recombinant VHR phosphatase, pNPP absorbance | inhibition, % at 13.3 µM | actives 0.52% (n = 290,000); in the data active = inhibition above about 50%
# BoNTA LC inh 2 – BoNT/A light chain protease inhibitors, confirmation, biochemical, flow cytometry, cherry pick 2 | actives 10% (n = 150) | shares compounds with BoNT A protease | inhibition, % at 10 µM | multiplex microsphere protease cleavage assay; in the data active = inhibition above about 24%
# Anthrax LF CP2 – Bacillus anthracis LF protease inhibitors, confirmation, biochemical, multiplex microsphere; shares compounds with BoNT A protease; multiplex microsphere protease cleavage assay; inhibition, % at 10 µM; actives 7% (n = 150); AID 602327, 2012
# BoNTF LC inh 2 – BoNT/F light chain protease inhibitors, confirmation, biochemical, flow cytometry, cherry pick 2; shares compounds with BoNT A protease; AID 602336, 2012; actives 7% (n = 150); inhibition, % at 10 µM; multiplex microsphere protease cleavage assay
# * marks the source's active call; other numbers are inactive results; ? = inconclusive; nt = not tested or not shown. An excerpt weighted towards active compounds, which were near 4% of everything screened. Cut-off read from the data, not from the text of the source, unless noted: active = inhibition above about 25%; inactive = the rest.
SMILES,Autofluor counter,BoNT-F LC inh,BoNT A protease,MazEF act,Anthrax LF prot,VHR inh abs,BoNTA LC inh 2,Anthrax LF CP2,BoNTF LC inh 2
COc1ccc2c(c1)[nH]c1c(=O)n(CCN3CCOCC3)cnc12,5347,-5.5,-0.8,2.5,-5.2,17.2,nt,nt,nt
CCN(CC(=O)Nc1c(F)cccc1F)C(=O)C1CC(=O)N(c2ccc3c(c2)OCCO3)C1 (centres undefined),4558,21.2,2.6,2.4,0.5,nt,nt,nt,nt
CC(C)Cc1cc(C(=O)Nc2sc3c(c2C#N)CCCC3)no1,5259,-3.7,0.0,2.2,-9.9,-18.5,nt,nt,nt
Cc1ccnc(N(C(=O)c2cccs2)C(=O)c2cccs2)c1,3400,-0.6,-1.5,5.8,4.4,-5.0,nt,nt,nt
Cc1cc2cc(CNC(=O)Cc3cccs3)ccc2n1C,2301,-62.3,74.8*,-5.9,-52.9,22.0,19.6,9.2,-22.7
CC(=O)Nc1ccc(S(=O)(=O)NCc2ccc3c(c2)cc(C)n3C)cc1,1283,-112.1,71.8*,-2.3,-115.1,35.7,18.9,22.7,-6.6
Cc1nc2ccc(NC(=O)c3cccc(S(=O)(=O)N4CC(C)OC(C)C4)c3)cc2s1 (centres undefined),7927,19.9,25.1,-5.2,30.5*,22.3,5.0,5.7,5.6
Cc1cc2cc(CNC(=O)c3ccc(S(=O)(=O)N4CCOCC4)cc3)ccc2n1C,1461,-92.2,80.7*,-7.7,-76.4,-1.9,6.2,4.1,7.7
Clc1ccc(-c2nnc(-c3ccccc3)o2)c(Cl)c1,9453,-1.6,0.6,9.3,-1.3,-0.8,nt,nt,nt
O=C(NCCN1CCN(C(=O)NC2CCCCC2)CC1)NC1CCCCC1,3370,-3.2,-0.3,-6.3,-3.0,32.0,nt,nt,nt
CCCCCn1c(CNC(=O)COC)nc2ccccc21,3357,0.8,0.5,-1.4,-1.7,15.5,nt,nt,nt
Cc1cc2cc(CNC(=O)c3ccc(S(=O)(=O)N4CCCCC4)cc3)ccc2[nH]1,3901,-86.6,44.3*,-0.1,-64.2,10.8,10.2,8.4,11.3
Cc1cc(C)c(S(=O)(=O)NCc2ccc3c(c2)cc(C)n3C)c(C)c1,1929,-79.4,77.5*,11.7,-36.1,6.6,5.0,1.0,-7.7
Cc1cc2cc(CNC(=O)c3ccc(Br)o3)ccc2[nH]1,2858,-110.3,66.7*,-0.7,-78.5,-1.2,22.8,18.3,-18.1
Oc1ccccc1-c1nc2ccccc2nc1-c1ccccc1,5138,1.3,0.1,3.4,-3.8,0.9,nt,nt,nt
Cc1c(C(=O)NCc2ccc3c(c2)cc(C)n3C)cccc1[N+](=O)[O-],1750,-88.4,77.9*,-8.1,-100.3,0.2,5.8,3.0,-7.9
Cc1[nH]n(-c2cccc(Cl)c2)c(=O)c1C=NCC(C)C,4800,-5.7,-0.1,9.7,-0.8,18.5,nt,nt,nt
Cc1cc2cc(CNC(=O)C3CCCC3)ccc2n1C,3369,-32.1,44.6*,1.1,1.3,22.0,4.2,4.4,-1.8
O=C(NCc1ccc(OC(F)(F)F)cc1)c1cccc2c1C(=O)c1ccc(N3CCC(Cc4ccccc4)CC3)cc1S2(=O)=O,4518,11.0,12.8,-401.0,21.1,nt,7.4,5.6,14.9
Cc1cc2cc(CNC(=O)c3ccc(S(=O)(=O)N(C)C)cc3)ccc2n1C,1889,-66.1,81.6*,-12.6,-63.6,36.3,8.7,8.7,17.9
CNC(=O)C(C)c1ncc(C(F)(F)F)cc1Cl (centres undefined),4798,3.5,0.5,-5.8,1.8,16.6,nt,nt,nt
Cn1ccc2c(-c3cncc4ccccc34)cc3c(c21)C1CCC3C1 (centres undefined),3532,-0.2,47.6*,nt,29.6*,nt,10.1,9.6,4.0
Cc1cc2cc(CNC(=O)c3ccc(Br)o3)ccc2n1C,2858,-60.7,62.1*,-11.5,-24.1,25.8,14.9,10.5,-11.4
Cc1cc2cc(CNS(=O)(=O)c3ccc4ccccc4c3)ccc2n1C,2284,-108.3,47.2*,3.5,-89.1,2.4,19.7,6.4,-26.9
Cc1ccc(S(=O)(=O)N2CCN(S(=O)(=O)c3ccc(C)cc3)C2c2ccccc2)cc1,15687,4.0,2.8,0.6,-1.5,-20.6,nt,nt,nt
SMILES,Autofluor counter,BoNT-F LC inh,BoNT A protease,MazEF act,Anthrax LF prot,VHR inh abs,BoNTA LC inh 2,Anthrax LF CP2,BoNTF LC inh 2
CN(C)S(=O)(=O)c1ccc(C(=O)NCc2ccc3[nH]c4c(c3c2)CCCC4)cc1,5417,-9.2,-0.3,4.2,-0.1,15.1,nt,nt,nt
COc1cccc(/C=N/n2c(C3CCCCC3)n[nH]c2=S)c1O,4322,20.9,-1.7,7.5,9.2,-3.8,nt,nt,nt
COc1ccc(-n2c(=O)c3c4c(sc3n(CC(=O)NC3CCCC3)c2=O)CCCC4)c(OC)c1,4365,4.0,-0.9,6.5,-5.6,1.7,nt,nt,nt
CCOC(=O)c1ccc(NC(=O)C2CCC(CNc3c(N4CCOCC4)c(=O)c3=O)CC2)cc1 (centres undefined),3396,-0.1,-0.5,1.4,-8.7,-15.7,nt,nt,nt
Cc1noc(C)c1CSc1nnc(C)c(=O)[nH]1,8919,0.1,-1.3,5.0,-12.6,22.0,nt,nt,nt
Cc1cc(C)nc(N2CCCC(C(=O)Nc3ccc(F)cc3)C2)n1 (centres undefined),3739,-2.8,-1.4,4.6,1.9,17.0,nt,nt,nt
Cc1ccc(S(=O)(=O)NCc2ccc3[nH]c(C)cc3c2)cc1,4738,-42.1,20.2,7.9,0.4,16.0,1.4,-1.0,3.4
Cc1cc(C)cc(NC(=O)COC(=O)c2ccc3c(c2)OCCO3)c1,3828,0.0,0.0,-9.5,2.1,nt,nt,nt,nt
Cc1cc(C(=O)NC2CCC(O)CC2)c(C)o1 (centres undefined),6648,-5.8,-1.9,-3.5,0.6,nt,nt,nt,nt
COc1ccccc1N1CCN(c2ccc3c(c2)S(=O)(=O)c2cccc(C(=O)NCc4ccc(F)cc4)c2C3=O)CC1,3973,-5.3,0.6,-0.8,-4.4,nt,0.8,-1.8,-4.7
Cc1cc2cc(CNC(=O)c3cccc([N+](=O)[O-])c3)ccc2[nH]1,2875,-64.1,78.8*,2.6,-48.8,0.2,26.8*,-1.0,14.4
Cn1ccc2c(-c3cccc4ccccc34)cc3c(c21)C1CCC3C1 (centres undefined),4492,2.6,0.0,nt,-13.3,nt,1.2,-2.8,-2.8
COc1ccc(S(=O)(=O)N2CCN(C3CCCC(C)C3)CC2)cc1 (centres undefined),3815,18.0,2.6,14.1,-11.9,30.6,nt,nt,nt
C1=C2C[N+]3(CCCC3)CC2Cc2ccc3ccccc3c21 (centres undefined),3117,-4.1,1.0,2.3,-2.7,-35.4,nt,nt,nt

# Compound activity deposited in PubChem BioAssay by several laboratories.
